# An excerpt weighted towards active compounds, which were near 6.5% of everything screened.
# Vaccinia Venus = qHTS for Stage-Specific Inhibitors of Vaccinia Orthopoxvirus: Venus Reporter Primary qHTS; Vaccinia virus Venus reporter expression, fluorescence; Potency, µM (doses to about 36.5 µM), inactives show top-dose activity change, negative = inhibition, actives largely listed as inhibitors; 0.46% of 330,000 active; AID 720580, 2013; calls by dose curve; tested in A549 cells; also: potency is read from the fitted curve at half-maximal effect; nearly all actives have a fitted effect of over 30% in size
# Vaccinia mCherry = qHTS for Stage-Specific Inhibitors of Vaccinia Orthopoxvirus: mCherry Reporter Primary qHTS | Vaccinia virus mCherry reporter infection, fluorescence | Potency, µM (doses to about 36.5 µM), for inactives: at the top dose activity change, negative = inhibition, hits mostly inhibitors | 0.63% of 310,000 active; calls by dose curve; tested in A549 cells; also: potency is read from the fitted curve at half-maximal effect; nearly all actives have a fitted effect of over 35% in size
# Lassa entry inh = qHTS for Inhibitors of binding or entry into cells for Lassa Virus; Lassa virus pseudotype entry inhibition, cell reporter; Potency, µM (top dose mostly 37.9 µM), without a hit: at the top dose activity change, negative = inhibition, most hits filed as inhibitors; 1.2% of 300,000 active; AID 540256, 2011; calls by dose curve; tested in HEK293 cells; also: potency is read from the fitted curve at half-maximal effect; nearly all actives have a fitted effect of over 50% in size
# HCMV antiviral = qHTS Assay for inhibitors of the human cytomegalovirus (HCMV). HFF cells, HCMV-luciferase reporter, 72 h; active compounds read low. activity change, negative = inhibition, % at 57.5 µM. 4.5% of 410,000 active; in the data active = activity change below about -60%; inconclusive = no clear call, values can overlap the other calls; inactive = above about -39%
#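 Luciferase read-out from HCMV-luciferase-infected HFFs (MOI 1 PFU/cell) 72 h post infection at 37C; compounds added after 16 h cell attachment; activity normalized between buffer-only basal and Salinomycin (10uM) inhibitor controls.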
# MARV entry inh = qHTS for inhibitors of binding or entry into cells for Marburg Virus. Potency, µM (titrated, usually from 37.8 µM), for the others: at the highest dose activity change, negative = inhibition, hits mostly inhibitors. Marburg virus pseudotyped entry inhibition, cell reporter. 1.8% of 300,000 active; calls by dose curve; tested in HEK293 cells; also: potency is read from the fitted curve at half-maximal effect
# FMDV antiviral = High Throughput Screening for Foot and Mouth Disease Virus Antivirals | FMDV antiviral cell-based qHTS | AID 1159524, 2015 | Potency, µM (doses to about 57.9 µM), inactives show at the top dose activity change, negative = inhibition, hits mostly inhibitors | 1.2% of 410,000 active; calls by dose curve; tested in HEK293T cells; also: read-out not given here; potency is read from the fitted curve at half-maximal effect; nearly all actives have a fitted effect of over 45% in size
# * marks the source's active call; other numbers are inactive results; i = inactive; ? = inconclusive; . = no result shown; ! = a repeat was not active; [ ] = dose if it differs, or a comment. % is scaled to controls: 0 for no effect and ±100 for the full control effect.
SMILES,Vaccinia Venus,Vaccinia mCherry,Lassa entry inh,HCMV antiviral,MARV entry inh,FMDV antiviral
OC(c1ccccc1)(c1ccccc1)C1CCN(CCCOc2ccc(F)cc2)CC1,?,?,.,-10,.,-20%
COCCn1c(C)c(C)c2c(NCCc3ccccc3)ncnc21,.,.,.,-99*,.,?
CS(=O)(=O)Nc1ccccc1C(=O)Nc1cccc(Cl)c1,-23%,?,-1%,-67*,?,.
Cc1nc2ccn(Cc3cccs3)c(=O)c2cc1C(=O)NCc1ccc(Br)cc1,-20%,-24%,-33%[46.1 µM],-63*,.,3%
Cc1ccn2c(-c3csc(NCc4ccccc4)n3)c(C)nc2c1,?,.,?,-81*,?,16µM*
COc1ccc(NC(=O)COc2ccc(S(=O)(=O)NC3CCCCC3)cc2)c(OC)c1,4%,-3%,4%[46.1 µM],-6,1%[46.1 µM],36%
CN(Cc1nccn1C)C(=O)c1cc(COc2ccc3ncccc3c2)on1,-4%,?,-16%[46.1 µM],-31,?,?
O=C(O)C(=Cc1ccccc1)Cc1ccccc1,-8%,-5%,4%[46.1 µM],12,-8%[46.1 µM],-4%
COC(=O)c1cccc(NC(=O)Nc2ccc(Cl)cc2)c1,-3%,1%,-27%,-67*,?,5%
Cc1nsc(Nc2ccc([N+](=O)[O-])cc2)c1C#N,-2%,-13%,?,-64*,?,-9%
CN(C)c1ncnc2c1ccn2C1OC(CO)C(O)C1O (stereo not given),?,?,3.5µM*,-98*,2.2µM*,-25%
NC(=O)c1sc2nc3c(c(-c4ccc(Cl)cc4)c2c1N)CCCC3,?,?,-21%,-61*,?,-14%
COc1ccccc1NC(=S)N(Cc1ccc(C)cc1)Cc1ccccn1,-4%,0%,-29%[46.1 µM],-8,?,0%
C[C@]12CCC3[C@@H](CC[C@@H]4C[C@H](O)CC[C@]34C)[C@@H]1CCC2=O (stereo not given in full),-18%,i,.,-75*,.,-1%
CCC(=O)OCC(=O)Nc1ccc2c(c1)OCO2,0%,10%,-17%,-32,-10%[14.2 µM],16%
O=C(OCc1ccccc1)N1CCOCCOCCN(C(=O)OCc2ccccc2)CCOCCOCC1,-15%,-18%,?,-13,?,22µM*
Cc1csc(NC(=O)c2ccc(Cn3nc(C)c(Br)c3C)o2)n1,?,?,11µM*,-16,?,22µM*
CC(C)(CCl)C(=O)Nc1ccc(C(F)(F)F)cc1,-13%,-14%,2%,-76*,-6%[46.1 µM],6%
CCOC(=O)CCNC(=O)C1=CN2CCN(Cc3ccccc3C)C(=O)N=C2O1,.,.,.,6,.,.
O=C(CSc1nc2c([nH]c3ccccc32)c(=O)n1-c1ccc(F)cc1)Nc1ccc2c(c1)OCCO2,-16%,i,-23%[46.1 µM],15,.,-17%
COC(=O)c1ccc2c(=O)n(CCCCCC(=O)NCCc3ccc(Cl)cc3)c(=O)[nH]c2c1,-13%,-10%,23%[46.1 µM],10,.,3%
CCN(CC)S(=O)(=O)c1cccc(C(=O)N/N=C/c2cc(OC)c(O)c(OC)c2)c1,-14%,-2%,14%,-5,21%,?
COc1ccc(OC(=O)N2C/C(=C/c3ccccc3)C(=O)/C(=C\c3ccccc3)C2)cc1,-5%,-7%,7.1µM*,-97*,?,32µM*
COc1ccccc1NC(=O)c1cc(Sc2nncn2C)nc2ccccc12,11µM*,.,0%,-38,-5%,-9%
COc1ccc(NC(=O)c2c(C)oc3ccc(O)c(CN4CCOCC4)c23)cc1,-4%,-5%,-12%[46.1 µM],13,?,-20%
SMILES,Vaccinia Venus,Vaccinia mCherry,Lassa entry inh,HCMV antiviral,MARV entry inh,FMDV antiviral
O=C(CSc1nc2sc3c(c2c(=O)n1-c1ccccc1)CCCC3)NCc1ccco1,?,?,0%,-93*,14%,0%
Cc1ccccc1Cn1nnc2c(=O)[nH]c(C3CCCN(C(=O)c4ccc(C(C)(C)C)cc4)C3)nc21 (stereo not given),-10%,-15%,-15%[46.1 µM],9,-2%[46.1 µM],?
COc1ccccc1NC(=O)c1cc(S(=O)(=O)NCCC2=CCCCC2)ccc1F,-8%,-11%,-5%[46.1 µM],-23,.,13%
CN(CCc1ccccc1)C(=O)c1ccc(NC(=O)Cc2ccc(NC(=O)C3CCN(C(=O)C4CCCC4)CC3)cc2)cc1,?,?,.,-71*,.,?
O=C1C=C(Nc2cccnc2)c2ccccc2C1=O,10µM*,?,?,23,?,?
CN(Cc1nccn1C)C(=O)C1CCC(=O)N(CCc2ccc(Cl)cc2)C1 (stereo not given),-7%,-10%,11%,-22,3%,-13%
COC1OCC(O)C(NC(=O)N(C)N=O)C1O (stereo not given),1%,-7%,.,13,.,-13%
Cc1ccc(S(=O)(=O)N2CCN(CC(=O)N3CCOCC3)CC2)cc1,-12%,-20%,15%[46.1 µM],4,?,4%
Fc1ccccc1CSc1ncnc2c1ncn2C1CCCO1 (stereo not given),7%,?,?,?,0.89µM*,29%
O=C(NCc1ccccn1)c1cc(-c2ccccc2)nc2ccccc12,2%,-15%,15%,54,-25%,-17%
O=[N+]([O-])c1ccc(S(=O)(=O)CC(CN2CCCCC2)N2CCCCC2)cc1 (stereo not given),.,.,5.2µM*,-25,4.6µM*,18µM*
CCC(C)[C@H](NC(=O)c1cc2cc(Cl)ccc2n1C)C(=O)N1CCC(C(=O)O)CC1 (stereo not given in full),-10%,i,0%[46.1 µM],-68*,0%[46.1 µM],-6%
Cc1oc(-c2ccccc2NC(=O)c2ccccn2)nc1CNC(=O)c1ccc(Oc2ccccc2)o1,-6%,-11%,.,.,.,3%
CC(C(=O)Nc1nc(-c2ccc(F)cc2)cs1)N1C(=O)C2CC=CCC2C1=O (stereo not given),-16%,i,-24%,-5,-20%,28µM*
CCCCNC(=O)c1nc2cc(C)c(C)cc2nc1-c1cccc(C(F)(F)F)c1,.,.,.,-94*,.,.
COc1cccc(NC(=O)c2ccc3c(c2)OCCO3)c1,1%,0%,1.1µM*,32,?,-43%
CC(O)CNCCOc1ccccc1OCc1ccccc1 (stereo not given),-17%,-9%,7%,-32,?,-14%
COc1ccc(NC(=S)N2CCN(C/C=C/c3ccccc3)CC2)cc1,-29%,?,-6%[46.1 µM],-65*,?,15%
CC1=NN(c2cccc(C(=O)O)c2)C(=O)/C1=C\C=C/c1ccccc1,-2%,-2%,?,68,?,10µM*
COC(=O)c1ccccc1NC(=S)N(Cc1ccc2c(c1)OCO2)Cc1cc2ccc(OC)cc2[nH]c1=O,-27%,-27%,?,-63*,?,-24%

# Assay outcomes: PubChem, National Center for Advancing Translational Sciences (NCATS)
